Several values for one entry are separate records, joined by “and”; a condition that tells them apart may be missing. Equal entries are not always repeated. Inconclusive results are not listed. Entries that show only a call come without a potency. Activity calls are given as the source filed them. Calls follow the shape of the dose curve; as a rule, active = well fitted cell-killing curve with a large enough effect in the repeat runs; inconclusive = weak or mixed curves, or effect the other way; inactive = flat fitted curve, though single readings scatter.
What was measured:
[1] = cAMP Responsive Elements (CRE) small molecule antagonists, cell-based qHTS assay: qHTS cell viability counter screen (AID 2060913); also: nearly all actives have a fitted effect of over 40% in size; also: potency is read from the fitted curve at half-maximal effect
How it was run: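 CRE-bla HEK293T cells (2,000/well, 18 h) given compound plus NKH477 0.25 uM final for 3 h at 37C; viability counter-screen by CellTiter-Glo luminescence in same wells after 30 min.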

[2] = cAMP Responsive Elements (CRE) small molecule agonists, cell-based qHTS assay: qHTS cell viability counter screen (AID 2060914);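 also: viability read after 3 h of compound exposure; nearly all actives have a fitted effect of over 50% in size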
How it was run: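 HEK 293T CRE-bla; DMEM + 10% dialyzed FBS, 25 mM HEPES; 18 h pre-incubation; compound 3 h, 37 °C/5% CO2; CellTiter-Glo added after reporter read; luminescence after 30 min RT.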

Question: For `CCOc1ccc2c(c1)C(C)CC(C)(C)N2` (stereo not given), which Potency [1] is on record?
Answer: The Potency was “inactive”.

Question: What about the Potency [2] of the same compound?
Answer: The Potency was “inactive”.

Question: What does the source list for `c1ccc2c(CC3=NCCN3)cccc2c1`?
Answer: Potency [1]: inactive; Potency [2]: inactive

Question: With `CC(=O)N(O)CCCCCNC(=O)CCC(=O)N(O)CCCCCNC(=O)CCC(=O)N(O)CCCCCN` as the compound, how does the Potency [1] read?
Answer: Its Potency is “inactive”.

Question: What about the Potency [2] of the same compound?
Answer: The Potency was “inactive”.

Question: For `CC(=O)[C@H]1CC[C@H]2[C@@H]3CCC4=CC(=O)CC[C@]4(C)[C@H]3CC[C@]12C`, which Potency [1] is on record?
Answer: The Potency was 60.8 µM (active) and 61.1 µM (active).

Question: And the Potency [2]?
Answer: The Potency was “inactive”.

Question: What does the source list for `CN(C)CCN1CCN(c2cccc(Cl)c2)C1=O`?
Answer: Potency [1]: inactive; Potency [2]: inactive

From PubChem BioAssay (Tox21)
